# PI5P4Ka inh: qHTS for Inhibitors of phosphatidylinositol 5-phosphate 4-kinase (PI5P4K) | PI5P4Kalpha enzyme, ADP-Glo luminescence, 60 min; active compounds read low | max response, % | 330,000 compounds, 1.2% hits | AID 652105, 2013; active = max response of -50% or lower; inconclusive = between -30% and -50%; inactive = -30% or higher; note: value at the top dose of about 77 µM; % is set by controls: 0 for no effect and ±100 for the full control effect
#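 Reactions run in 0.038 M HEPES pH 7.4, 0.28 mM EGTA, 0.1% CHAPS and 5% DMSO, with PI5P4Kalpha, substrate, compound and 5 microM ATP final, one hour at room temperature. Readout is ADP-Glo luminescence.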
# Pol beta inh: qHTS Assay for Inhibitors of DNA Polymerase Beta; P06746; Pol beta primer extension/strand displacement, fluorescence kinetic; Potency, µM (highest dose often 114 µM), inactives show at the top dose activity change, negative = inhibition, actives largely listed as inhibitors; 340,000 compounds, 1.3% hits; AID 485314, 2010; note: potency is the fitted concentration of half-maximal effect; % is set by controls: 0 for no effect and ±100 for the full control effect
#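 Values derive from four-parameter Hill fits of normalized kinetic data: reads at 0 and 10 min following addition of 50 nM substrate to 10 nM Pol beta preincubated 15 min with compound.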
# Pol iota inh: qHTS for Inhibitors of Polymerase Iota. DNA polymerase iota (Homo sapiens), Q9UNA4. 390,000 compounds, 1% hits. Potency, µM (doses to about 115 µM), for inactives: top-dose activity, negative = inhibition, usual class: inhibitors. Pol iota fluorescent replication assay, 10 min. AID 588590, 2011; note: potency is the fitted concentration of half-maximal effect
#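 Fluorescent replication assay read twice, at 0 min and 10 min after adding 50 nM (final) substrate. Enzyme (10 nM) and compounds were first incubated 15 min at room temperature; enzyme-free buffer wells were negative controls.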
# ALOX12 inh: Primary qHTS assay for inhibitors of human arachidonate 12S-lipoxygenase (ALOX12): Round 2; purified 12hLO, xylenol orange hydroperoxide absorbance; Potency, µM (top dose mostly 108 µM), for the others: at the top dose activity change, negative = inhibition, usual class: inhibitors; 580,000 compounds, 1.1% hits; note: potency is the fitted concentration of half-maximal effect; % is set by controls: 0 for no effect and ±100 for the full control effect
# Target sequence (P18054 whole entry, looked up): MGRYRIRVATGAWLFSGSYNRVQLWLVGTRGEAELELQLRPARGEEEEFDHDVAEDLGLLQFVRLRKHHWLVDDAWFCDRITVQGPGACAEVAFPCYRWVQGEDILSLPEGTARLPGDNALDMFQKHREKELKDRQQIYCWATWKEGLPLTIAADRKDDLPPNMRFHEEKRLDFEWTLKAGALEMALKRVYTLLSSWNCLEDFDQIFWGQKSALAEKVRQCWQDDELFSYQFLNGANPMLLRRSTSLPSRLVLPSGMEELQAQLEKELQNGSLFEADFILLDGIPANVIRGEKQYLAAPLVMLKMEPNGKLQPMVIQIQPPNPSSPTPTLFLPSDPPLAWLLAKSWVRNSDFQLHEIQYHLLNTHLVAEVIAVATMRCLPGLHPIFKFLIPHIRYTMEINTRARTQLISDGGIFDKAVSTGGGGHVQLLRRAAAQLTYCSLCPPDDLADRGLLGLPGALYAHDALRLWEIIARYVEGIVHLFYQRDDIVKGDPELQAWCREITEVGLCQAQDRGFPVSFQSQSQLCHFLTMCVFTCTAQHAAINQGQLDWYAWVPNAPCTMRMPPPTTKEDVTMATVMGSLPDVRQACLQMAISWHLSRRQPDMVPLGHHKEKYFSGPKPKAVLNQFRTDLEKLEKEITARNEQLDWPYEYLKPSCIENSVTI
#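 Purified human 12hLO (150 nM final) in 25 mM Hepes, 0.01% Triton X-100, pH 7.0 was preincubated 15 min at room temperature with compound. Then 40 uM arachidonic acid was added, 30 min. Hydroperoxide was read by Fe-XO absorbance ratio 573/405 nm.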
# POLH inh: qHTS for Inhibitors of Polymerase Eta; 390,000 compounds, 1.2% hits; DNA polymerase eta (Homo sapiens), Q9Y253; AID 588591, 2011; recombinant Pol eta, fluorescent DNA replication assay; Potency, µM (series often up to 114 µM), without a hit: top-dose activity change, negative = inhibition, most hits filed as inhibitors; note: potency is the fitted concentration of half-maximal effect; % is set by controls: 0 for no effect and ±100 for the full control effect
#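 Pol eta at 10 nM preincubated with compounds 15 min at room temperature; reaction started with fluorescent substrate (50 nM final) and read kinetically at 0 and 10 min.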
# Pol kappa inh: qHTS for Inhibitors of Polymerase Kappa. DNA polymerase kappa (Homo sapiens), Q9UBT6. purified Pol kappa, fluorescent DNA synthesis assay, 10 min. Potency, µM (highest dose often 107 µM), inactives show at the top dose activity, negative = inhibition, actives largely listed as inhibitors. 400,000 compounds, 0.53% hits. AID 588579, 2011; note: potency is the fitted concentration of half-maximal effect; % is set by controls: 0 for no effect and ±100 for the full control effect
#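 50 nM final substrate added after 15 min RT preincubation of 10 nM Pol kappa with compound; fluorescence read at 0 and 10 min.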
# An asterisk follows results filed as active; ? = inconclusive; nt = not tested or not shown; ! = a repeat was not active; [ ] = another dose, or the depositor's remark. In the library only some 2.9% were active in any assay of this set; here they are far more common. Unless noted, calls come from the whole dose curve; as a rule, active = well fitted inhibition curve with a large enough effect; inconclusive = small, poorly fitted or top-dose-only effect, or another doubt; inactive = no such curve, though single readings can be large or run the other way.
SMILES,PI5P4Ka inh,Pol beta inh,Pol iota inh,ALOX12 inh,POLH inh,Pol kappa inh
CCNc1nc(NCC)n2c(SCC(=O)Nc3ccc(OC)c(OC)c3)nnc2n1,-11.8,nt,3.0%,-5.7%,?,-25.3%
CCn1c2ccccc2c2cc(CN3CCN(Cc4ccccc4F)CC3)ccc21,nt,-0.2%,-8.3%,28.2µM*,-23.1%,8.0%
Cc1nc2cc(NC(C)C(=O)Nc3ccccc3C(F)(F)F)ccc2o1 (centres undefined),nt,nt,nt,-1.4%,nt,nt
CCc1ccc(C(C)NC(=O)Cn2nnn(-c3ccccc3)c2=O)cc1 (centres undefined),nt,nt,nt,16.4%,nt,nt
O=C(O)Cc1sc(Nc2cccc3ccccc23)nc1-c1ccc(Cl)cc1,0.0,?,178.1%,44.7µM*,79.4µM*,-13.1%
O=C1NC2(CCN(S(=O)(=O)c3ccc(F)cc3)CC2)N=C1c1cccs1,nt,nt,nt,5.3%,nt,nt
COc1ccc(CC(=O)N/N=C\c2cc(Br)c(O)c(Br)c2)cc1,-67.8*,?,-24.0%,12.8%,?,14.3%
C=C1CCN(C(CC(C)C)C(=O)OC)S(=O)(=O)c2ccccc21 (centres undefined),0.6,2.1%,3.4%,-0.2%,-15.5%,-23.3%
CC(C)(c1cc(Br)c(O)c(Br)c1)c1cc(Br)c(O)c(Br)c1,?,nt,?,44.7µM*,?,-21.3%
Cc1ccc2oc(=O)c3cc(C(=O)NCCCN4CCCCCC4)sc3c2c1,2.6,-2.7%,79.4µM*,-2.8%,3.3%,-33.4%
CCCCCNc1ncnc2c1CN(C1CCCNCC1)C(=O)CN2C (centres undefined),nt,nt,nt,-24.7%[6.33 µM],nt,nt
O=c1oc2ccc(Cl)cc2cc1-c1csc(Nc2ccccc2)n1,nt,nt,nt,20µM*,nt,nt
N#CC(C#N)=C1C=C2C=C(N3CCOCC3)CCC2CC1 (centres undefined),1.6,26.7%,101.7%,?,-1.6%,-5.0%
COC(=O)C1CCC(=S)N1C(=O)c1ccccc1 (centres undefined),3.2,-7.6%,-0.1%,8.91µM*,-1.2%,7.5%
Cc1cccc2c(=O)c(-c3ccc4c(c3)OCO4)c(NC(=O)C(C)C)oc12,nt,nt,nt,31.8%,nt,nt
CCCCCCNC(=O)c1nccnc1N,nt,nt,nt,0.5%,nt,nt
COc1cc(/C=C2/SC(=S)N(c3c(C)n(C)n(-c4ccccc4)c3=O)C2=O)ccc1O,-8.7,28.2µM*,28.2µM*,-60.5%,?,-21.8%
Cc1ccc2nc(-c3ccc4c(c3)OCCO4)cn2c1,0.1,-11.0%,28.9%,4.8%,-16.7%,-0.9%
CCOc1cc(CNc2ccc(O)cc2)cc(Br)c1OCc1ccccc1,nt,-2.4%,39.8µM*,?,-23.9%,-10.0%
Cc1cccc(-c2nc(C#N)c(NCCc3ccccc3)o2)c1,nt,nt,nt,-18.6%,nt,nt
CCOc1ccc(NCc2cccn2-c2nnc(N3CCC(C(=O)NC(C)CC)CC3)s2)cc1 (centres undefined),nt,nt,nt,3.2%,nt,nt
O=C1/C(=C/c2ccc(O)c(O)c2)Oc2ccccc21,nt,nt,nt,nt,nt,13.4µM*
Cc1ccc2nc(-c3cccc(NC(=O)c4ccc([N+](=O)[O-])c(C)c4)c3)oc2c1,nt,nt,nt,30.2%,nt,nt
CC(C)(CNC(=O)CC1CCCC1)C(N)=O,nt,nt,nt,-32.9%,nt,nt
NCc1c(O)ccc2ccccc12,nt,2.7%,nt,?,nt,nt
Cc1nc(C)c(-c2csc(Nc3ccc(O)c(C(=O)O)c3)n2)s1,-74.5*,-23.5%,72.0%,-2.1%,?,-5.6%
Cc1ccc(S(=O)(=O)SCCCSS(=O)(=O)c2ccc(C)cc2)cc1,-72.8*,nt,3.8%,1.78µM*,-11.9%,-8.7%
C#CCOCCOCCOCCNc1nc(N2CCN(C(=O)C(Cc3cc4ccccc4[nH]3)n3cc(C(N)Cc4ccc(O)cc4)nn3)CC2)nc(N2CCN(C(=O)C(Cc3cc4ccccc4[nH]3)n3cc(C(N)Cc4ccc(O)cc4)nn3)CC2)n1 (centres undefined),-91.6*,1.7%,-8.1%,nt,-14.6%,-7.0%
CNC(=O)Cn1nc(-c2ccccc2)c2ccccc2c1=O,nt,nt,nt,-0.8%,nt,nt
